Laboratory results taken from PubChem BioAssay AID1839 (Johns Hopkins Ion Channel Center, 2009).
Out of some 2,400 compounds screened, about 220 (9.2%) were called active.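 How the source made its calls: active means signal change above the mean of dofetilide-free buffer controls plus 3 SD, so a positive margin; inactive means the rest.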 What follows is part of a selection rich in actives, with near analogues and random picks from the rest.

assay: thallium signal changes without hERG – cell-based, CHO-K1 parental line, FluxOR thallium flux, counter-screen for hERG block protection project, confirmation (AID 1839); conditions: CHO-K1 parental cells, FluxOR thallium flux fluorescence; at 10 µM;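 further: compounds applied alone with no dofetilide to cells lacking hERG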

Structure (SMILES)	signal change vs control minus 3*SD hit threshold (margin above threshold, higher = more increase)
CC(C)C(=O)Nc1ccc(NC(=O)CCc2ccccc2)cn1	-33.7% (inactive)
CCOC(=O)C1=NN(C(=O)c2ccc(C)cc2)C(O)(c2ccc(Cl)cc2)C1 (stereo not given)	50.6% (active)
Cc1ccc(OCc2ccoc2C(=O)O)cc1C	-4.5% (inactive)
CSC(=S)N/N=C/c1ccc(Br)cc1	-17.6% (inactive)
COc1ccc(/C(C)=N/Nc2ccc(C(=O)O)cc2)c(OC)c1	-36.2% (inactive)
CCCCn1c(-c2csc(C(C)C)c2)n[nH]c1=S	-20.9% (inactive)
COc1ccccc1-n1c(CCC(=O)O)ccc1-c1ccccc1	-17.9% (inactive)
CCCCOC(=O)c1ccc(NC(=S)NC(=O)c2c(Cl)cnn2C)cc1	-18.6% (inactive)
CCC1(C(=O)O)NC(c2cc(OC)ccc2O)C2C(=O)N(Cc3ccccc3)C(=O)C21 (stereo not given)	-29.6% (inactive)
O=C1OC(/C=C/c2ccc(Cl)cc2Cl)=NC/1=C\c1cccs1	-32.3% (inactive)
O=C(NNC(=O)c1ccc(Cl)cc1Cl)c1cnccn1	-29% (inactive)
CC(=O)Nc1ccc(S(=O)(=O)NC2(C(F)(F)F)C(=O)Nc3c2c(=O)[nH]c(=O)n3C)cc1 (stereo not given)	-24.3% (inactive)
O=C(NC(=S)Nc1nc2c(s1)CSc1ccccc1-2)c1ccccc1	-20.9% (inactive)
CCOc1cc(N2CCOCC2)c(OCC)cc1NC(=O)Cc1ccccc1	-13.5% (inactive)
CCOC(=O)C1=C(N)Oc2cc(O)ccc2C1c1cccnc1 (stereo not given)	-22.5% (inactive)
Cc1ccc(/C=N/NC(=O)c2cc(C)oc2C)o1	-22.9% (inactive)
CCOC(=O)c1[nH]c(=O)[nH]c1COC(=O)c1cc2ccccc2o1	-34.3% (inactive)
Cc1snnc1C(=O)NC(=S)Nc1ccccc1	5.3% (active)
CON/C=N/C(=S)Nc1ncc(C(F)(F)F)cc1Cl	16.5% (active)
Clc1ccc(Nc2nc3cccnc3s2)cc1	-29.8% (inactive)
CC1CN(S(=O)(=O)c2ccc(-c3nc4ccccc4s3)cc2)CC(C)O1 (stereo not given)	-8.4% (inactive)
O=c1oc2ccccc2c(Cl)c1CN1CCCCC1	-42.9% (inactive)
C=CCN(CC=C)C(=S)NC(=O)c1ccc(OC)c(Br)c1	4.6% (active)
Cc1ccc(NC(=S)N2CCN(c3ccccc3F)CC2)c(C)c1	-24.2% (inactive)
CCN(CC)C(=S)NC(=O)c1ccc(OC)c(Br)c1	-18.8% (inactive)
CC(=O)Nc1ccccc1C(=O)C(=O)Nc1ccccc1	-32.8% (inactive)
CCC(=O)NC(=S)NNC(=O)c1ccccc1[N+](=O)[O-]	-28% (inactive)

Structure (SMILES)	signal change vs control minus 3*SD hit threshold (margin above threshold, higher = more increase)
O=C(NC(=S)Nc1cccc(Cl)c1N1CCCCC1)c1ccco1	-27.7% (inactive)
Cc1ccc(OCCC(=O)OC(C)C(=O)NC2CC2)cc1 (stereo not given)	-26.5% (inactive)
Cc1ccc2[nH]c(C(=O)O)c(-c3ccccc3)c2c1	-18.6% (inactive)
Cc1ccc(-c2c(=O)n(O)c3ccccc3[n+]2[O-])cc1	15.9% (active)
O=c1c2cc(Br)ccc2nc(-c2ccc([N+](=O)[O-])cc2)n1O	6.7% (active)
Cc1nn(C)c(C(=O)NC(=S)Nc2ccc([N+](=O)[O-])cc2)c1Cl	-13.2% (inactive)
c1ccc(-c2ccc(-c3ccncn3)cc2)cc1	-28.8% (inactive)
CCc1ccc2c(c1)c(N=NC1=NC(=O)CS1)c(O)n2CC	1% (active)
COc1ccc(C(=O)NNC(=O)C(=O)Nc2ccc(C)c(Cl)c2)cc1	-14.1% (inactive)
CC(C)COn1c(=S)[nH]c2ccccc2c1=O	-10.2% (inactive)
COc1ccc(-n2c(=S)[nH]c3ccccc3c2=S)cc1	-30.8% (inactive)
COC(=O)C(C)Sc1nnc(Cc2cc(=O)[nH]c(=O)[nH]2)n1-c1cccc(OC)c1 (stereo not given)	-26% (inactive)
COc1ccccc1C(=O)NNC(=O)C(=O)NC1CCCCC1	14.6% (active)
CC(C)(C)c1ccc(C(=O)NC(=S)N2CCCC2)cc1	-17.2% (inactive)
FC(F)(F)c1cnc2c(c1)[nH]c(=S)n2-c1ccc(Cl)cc1	-16.7% (inactive)
Cc1ccc(-c2csc3nc[nH]c(=S)c23)cc1	-1.7% (inactive)
CC(C)(C)c1cc(C(=O)NNC(=O)c2ccc(Cl)cc2)no1	-1.2% (inactive)
C/C(=C\C(=O)c1ccccc1)NNC(=O)c1ccc(Cl)cc1	-4.7% (inactive)
Cc1cccc(N/C(N)=N/c2nc(C)cc(=O)[nH]2)c1	-33% (inactive)
O=C(COc1ccc2c3c(c(=O)oc2c1)CCC3)N[C@@H](Cc1ccccc1)C(=O)O	-5.5% (inactive)
CN(Cc1ccccc1)C(=S)NC(=O)c1cccs1	-20.6% (inactive)
O=C(c1cccs1)N1CCN(C23CC4CC(CC(C4)C2)C3)CC1	-34.9% (inactive)
Cc1ccc(SCc2ccc(C(=O)N3CCCC3)cc2)cc1	-17% (inactive)
O=C(Nc1cccnc1)c1cc(-c2cccs2)on1	-26.5% (inactive)
O=C(NC(=S)N(CCO)Cc1ccccc1)c1cc(Br)ccc1Cl	-12.2% (inactive)
S=c1[nH]c2cc(Cl)ccc2s1	38.9% (active)
Cc1cc(Br)c(NC(=O)COC(=O)C2CC2C)c(Br)c1 (stereo not given)	-27.2% (inactive)

Structure (SMILES)	signal change vs control minus 3*SD hit threshold (margin above threshold, higher = more increase)
COc1cc(NC(=O)CCCOc2ccc(Cl)cc2Cl)c(C(=O)O)cc1OC	-17.7% (inactive)
COc1cccc(C(=O)NNC(=O)C(=O)Nc2ccc(OC)cc2OC)c1	-6.2% (inactive)
O=C1CSC(=S)N1/N=C/c1cc(Br)ccc1O	-42.6% (inactive)
COC(=O)c1c(NS(=O)(=O)Cc2ccccc2)sc2c1CCCC2	-1.7% (inactive)
COc1ccccc1Cn1c(=S)[nH]c2ccc(Br)cc2c1=O	-15.7% (inactive)
O=C(CSc1nc2cc(Cl)ccc2s1)c1cc2ccccc2o1	-23% (inactive)
O=C(NCc1cccs1)C1CC(c2ccc(F)cc2)=NO1 (stereo not given)	-40.3% (inactive)
CC(CCc1ccccc1)NC(=S)NC(=O)c1ccco1 (stereo not given)	0% (inactive)
CC(C)(C)C1(O)CC(C(F)(F)F)=NN1C(=O)Cc1ccc([N+](=O)[O-])cc1 (stereo not given)	-27% (inactive)
CCOC(=O)N1CCN(C(=O)CN(c2ccc(OCC)cc2)S(C)(=O)=O)CC1	-29.2% (inactive)
CCc1ccc(/C=C/C(=O)C2C(=O)c3ccccc3C2=O)cc1	15.2% (active)
O=c1c2cc(Br)ccc2nc(-c2ccccc2)n1O	5.2% (active)
CCc1ccc(C(=O)NNC(=O)c2ccc(=O)n(C)n2)cc1	-31% (inactive)
O=c1c2ccccc2[nH]c(=S)n1CCc1ccccc1	5.9% (active)
S=c1[nH]cnc2scc(-c3ccccc3)c12	-3.2% (inactive)
CC1Cc2ccccc2N1C(=S)NC(=O)c1cccc(Br)c1 (stereo not given)	48.8% (active)
O=C(NC(=S)NCCC1=CCCCC1)c1ccco1	22.8% (active)
CC12CCC(C/C1=N\N=C1\NC(=O)/C(=C\c3ccc(Cl)cc3)S1)C2(C)C (stereo not given)	-20.2% (inactive)
COc1ccc(NC(=S)NC(NC(=O)c2cccc3ccccc23)C(Cl)(Cl)Cl)c([N+](=O)[O-])c1 (stereo not given)	-33.1% (inactive)
COc1ccc(N(C(=O)c2ccco2)S(=O)(=O)c2cccs2)cc1	-26.1% (inactive)
O=C(CSc1nc(N2CCCCC2)nc(N2CCCCC2)n1)c1ccccc1	-13.7% (inactive)
Cc1c(N2C(=O)/C(=C\c3ccccc3O)SC2=S)c(=O)n(-c2ccccc2)n1C	7.5% (active)
CCc1ccc(C(C)NC(=O)c2ccc(F)cc2)cc1 (stereo not given)	-6.8% (inactive)
COc1ccc(NC(=S)NC(=O)c2ccc(Br)o2)cc1	-13.4% (inactive)
Oc1c(Br)cc(Cl)cc1C=Nc1ccccc1Br	-1.8% (inactive)
Cc1ccc(-c2n[nH]c(=S)nc2-c2ccc(C)cc2)cc1	-27.5% (inactive)
O=C(CCc1ccccc1)Nc1nccs1	-33.8% (inactive)

Structure (SMILES)	signal change vs control minus 3*SD hit threshold (margin above threshold, higher = more increase)
Oc1oc(-c2cccc3ccccc23)nc1/C=N/c1nccs1	-19.4% (inactive)
CCOCCCn1c(=S)[nH]c2cc(C(=O)NCCOC)ccc2c1=O	-21.5% (inactive)
CCOc1ccc2nc(N3C(=O)/C(=C/c4ccccc4)NC3=S)sc2c1	-18.8% (inactive)
CC1CCC(n2c(=S)[nH]c3ccccc3c2=O)CC1 (stereo not given)	23.6% (active)
O=C(NC(=S)Nc1nc2ccc(F)cc2s1)c1ccco1	47% (active)
Oc1c(N=NC(=S)Nc2ccccc2F)c2ccccc2n1Cc1ccccc1	-17.5% (inactive)
CCCCn1c(=S)[nH]c2ccccc2c1=O	-18.2% (inactive)
Cc1cc(=S)nc(-c2ccccn2)[nH]1	-18.7% (inactive)
Cc1ccc(C(=C2C3C=CC2C2C(=O)NC(=O)C32)c2ccc(C)cc2)cc1 (stereo not given)	-28.1% (inactive)
Cn1c(=O)c(Sc2ccccc2)c(O)c2ccccc21	-14.2% (inactive)
CNC(=S)Nc1sc2c(c1C(=O)OC)CCC2	-15.1% (inactive)
O=S(=O)(Nc1nc(-c2sccc2Cl)cs1)c1cc(Cl)ccc1Cl	15.7% (active)
CC(C)CN1C(=O)/C(=C/c2cccs2)NC1=S	32% (active)
CC(NC(=O)NC1CCCCC1)c1ccccc1 (stereo not given)	-8.9% (inactive)
Cc1ccccc1NC1=NC(=S)N(c2ccccc2)C12CCCCC2	-2.6% (inactive)
CCOC(=O)C1=NN(C(=O)c2ccccc2)C(O)(c2ccc(C)cc2)C1 (stereo not given)	-27.5% (inactive)
O=C1C2C3C=CC(C4CC34)C2C(=O)N1/N=C/c1ccc(-c2ccc(F)cc2[N+](=O)[O-])o1 (stereo not given)	-30.5% (inactive)
C=CCN(c1ccc(Cl)cc1)S(=O)(=O)c1cccc(C(=O)O)c1	-22.9% (inactive)
Cc1c(C(=O)N/N=C/c2ccccn2)nnn1-c1nonc1N	-22.2% (inactive)
Cc1ccc(NC(=S)NC(=O)c2sc3ccccc3c2Cl)c(C(=O)O)c1	-25.3% (inactive)
CCCCN(CCCC)C(=S)NC(=O)c1ccccc1Cl	39.6% (active)
Cc1cc(S(=O)(=O)Nc2ccc(C(=O)N3CCN(C(=O)c4ccco4)CC3)cc2)ccc1F	-12.4% (inactive)
COC(=O)CC1C(=O)NCCN1C(=S)NC(=O)c1sc2ccccc2c1Cl (stereo not given)	-17.8% (inactive)
CCOC(=O)C1=C(O)c2ccccc2C(=O)/C1=C\c1ccc(CC)cc1	-14.9% (inactive)
